Test results reported in ChEMBL document CHEMBL1961873, “Compounds: GSK PKIS; Assays: Nanosyn kinase panel” (2012).

Assays:
[1] = biological target: T1, Ephrin type-B receptor 2 (Homo sapiens) (UniProt P29323); settings: at 1 µM
T1 sequence (whole entry): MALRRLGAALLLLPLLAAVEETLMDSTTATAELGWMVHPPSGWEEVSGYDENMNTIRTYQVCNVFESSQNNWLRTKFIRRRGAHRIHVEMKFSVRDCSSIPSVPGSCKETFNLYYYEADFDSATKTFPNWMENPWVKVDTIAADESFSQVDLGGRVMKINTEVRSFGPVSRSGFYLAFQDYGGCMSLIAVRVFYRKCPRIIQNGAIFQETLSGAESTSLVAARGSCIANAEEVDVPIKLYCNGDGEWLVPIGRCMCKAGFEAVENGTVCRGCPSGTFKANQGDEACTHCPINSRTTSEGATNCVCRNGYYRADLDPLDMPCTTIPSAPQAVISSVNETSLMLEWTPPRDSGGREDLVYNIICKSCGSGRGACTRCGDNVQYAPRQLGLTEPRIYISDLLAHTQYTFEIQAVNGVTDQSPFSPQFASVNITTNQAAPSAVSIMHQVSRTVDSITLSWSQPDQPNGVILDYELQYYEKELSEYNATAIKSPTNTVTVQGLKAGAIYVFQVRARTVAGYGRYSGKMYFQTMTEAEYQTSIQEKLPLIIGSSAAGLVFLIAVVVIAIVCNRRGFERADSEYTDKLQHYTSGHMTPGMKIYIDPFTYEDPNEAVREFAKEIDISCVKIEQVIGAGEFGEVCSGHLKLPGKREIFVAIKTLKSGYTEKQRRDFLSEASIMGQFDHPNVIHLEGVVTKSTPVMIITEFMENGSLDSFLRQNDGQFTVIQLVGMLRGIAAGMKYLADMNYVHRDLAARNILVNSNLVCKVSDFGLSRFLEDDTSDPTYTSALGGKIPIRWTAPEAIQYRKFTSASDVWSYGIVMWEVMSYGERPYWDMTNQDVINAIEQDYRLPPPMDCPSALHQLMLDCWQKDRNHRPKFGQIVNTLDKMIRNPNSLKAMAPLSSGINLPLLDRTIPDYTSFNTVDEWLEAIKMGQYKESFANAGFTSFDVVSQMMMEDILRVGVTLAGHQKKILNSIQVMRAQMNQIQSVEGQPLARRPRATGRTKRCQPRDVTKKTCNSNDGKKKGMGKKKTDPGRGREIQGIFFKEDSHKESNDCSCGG

[2] = biological target: T2, Ephrin type-B receptor 3 (Homo sapiens) (UniProt P54753); settings: at 0.1 µM
T2 sequence (whole entry): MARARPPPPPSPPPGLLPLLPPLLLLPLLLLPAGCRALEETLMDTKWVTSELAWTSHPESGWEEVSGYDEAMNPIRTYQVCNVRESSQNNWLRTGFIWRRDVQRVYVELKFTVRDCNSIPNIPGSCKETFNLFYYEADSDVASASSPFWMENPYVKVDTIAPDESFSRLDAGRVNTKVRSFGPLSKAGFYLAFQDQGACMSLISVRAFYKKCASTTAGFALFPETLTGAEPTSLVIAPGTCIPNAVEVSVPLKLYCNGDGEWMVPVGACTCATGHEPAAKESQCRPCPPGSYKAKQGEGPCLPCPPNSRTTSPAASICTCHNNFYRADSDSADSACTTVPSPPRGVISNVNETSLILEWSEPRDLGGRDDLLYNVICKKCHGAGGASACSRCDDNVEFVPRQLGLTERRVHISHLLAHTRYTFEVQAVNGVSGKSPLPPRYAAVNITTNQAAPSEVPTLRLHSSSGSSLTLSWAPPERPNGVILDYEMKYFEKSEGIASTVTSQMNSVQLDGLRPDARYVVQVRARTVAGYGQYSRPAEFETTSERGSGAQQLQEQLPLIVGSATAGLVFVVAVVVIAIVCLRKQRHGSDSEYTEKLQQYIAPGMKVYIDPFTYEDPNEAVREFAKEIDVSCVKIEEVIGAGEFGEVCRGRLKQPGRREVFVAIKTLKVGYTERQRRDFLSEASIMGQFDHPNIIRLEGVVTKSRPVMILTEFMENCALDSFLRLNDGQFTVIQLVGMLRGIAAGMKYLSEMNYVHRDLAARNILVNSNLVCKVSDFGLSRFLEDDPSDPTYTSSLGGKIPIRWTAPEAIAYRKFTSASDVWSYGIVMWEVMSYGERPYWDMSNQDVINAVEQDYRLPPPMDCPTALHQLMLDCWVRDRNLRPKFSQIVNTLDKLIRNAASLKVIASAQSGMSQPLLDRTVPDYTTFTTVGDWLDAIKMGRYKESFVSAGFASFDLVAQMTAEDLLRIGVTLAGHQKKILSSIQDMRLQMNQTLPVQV

[3] = biological target: T2, Ephrin type-B receptor 3 (Homo sapiens); settings: at 1 µM
[4] = biological target: T3, Ephrin type-B receptor 4 (Homo sapiens) (UniProt P54760); settings: at 0.1 µM
T3 sequence (whole entry): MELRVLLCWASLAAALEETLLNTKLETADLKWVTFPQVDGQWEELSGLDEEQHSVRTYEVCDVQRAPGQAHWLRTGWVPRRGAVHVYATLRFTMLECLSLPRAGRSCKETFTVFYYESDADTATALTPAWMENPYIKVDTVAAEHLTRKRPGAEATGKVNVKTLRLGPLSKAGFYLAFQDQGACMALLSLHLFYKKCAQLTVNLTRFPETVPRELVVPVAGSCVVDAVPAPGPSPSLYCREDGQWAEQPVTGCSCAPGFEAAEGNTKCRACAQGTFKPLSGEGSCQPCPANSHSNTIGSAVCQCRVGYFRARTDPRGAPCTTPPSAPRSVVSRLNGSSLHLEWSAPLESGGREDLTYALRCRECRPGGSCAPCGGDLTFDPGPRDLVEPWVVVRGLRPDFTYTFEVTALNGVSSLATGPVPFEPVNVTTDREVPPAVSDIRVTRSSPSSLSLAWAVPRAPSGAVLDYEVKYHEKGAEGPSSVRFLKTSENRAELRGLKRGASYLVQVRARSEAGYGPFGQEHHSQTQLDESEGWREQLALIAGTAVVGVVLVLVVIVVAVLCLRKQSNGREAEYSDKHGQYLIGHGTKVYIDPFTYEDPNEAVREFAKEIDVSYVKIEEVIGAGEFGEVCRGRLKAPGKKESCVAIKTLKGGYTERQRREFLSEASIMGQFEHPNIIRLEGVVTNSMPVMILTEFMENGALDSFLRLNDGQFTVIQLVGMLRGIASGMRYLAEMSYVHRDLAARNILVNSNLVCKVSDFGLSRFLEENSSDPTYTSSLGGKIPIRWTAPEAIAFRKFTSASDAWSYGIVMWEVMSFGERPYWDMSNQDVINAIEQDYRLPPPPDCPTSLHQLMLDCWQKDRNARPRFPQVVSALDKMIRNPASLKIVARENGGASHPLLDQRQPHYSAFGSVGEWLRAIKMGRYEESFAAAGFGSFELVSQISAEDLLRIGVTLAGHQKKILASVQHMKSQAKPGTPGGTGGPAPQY

[5] = biological target: T3, Ephrin type-B receptor 4 (Homo sapiens); settings: at 1 µM
[6] = biological target: Receptor tyrosine-protein kinase erbB-2 (Homo sapiens) (UniProt P04626); settings: at 0.1 µM
[7] = biological target: Receptor tyrosine-protein kinase erbB-2 (Homo sapiens) (UniProt P04626); settings: at 1 µM
[8] = biological target: Receptor tyrosine-protein kinase erbB-4 (Homo sapiens) (UniProt Q15303); settings: at 0.1 µM
Chain of Receptor tyrosine-protein kinase erbB-4 (Homo sapiens) (Q15303 whole entry): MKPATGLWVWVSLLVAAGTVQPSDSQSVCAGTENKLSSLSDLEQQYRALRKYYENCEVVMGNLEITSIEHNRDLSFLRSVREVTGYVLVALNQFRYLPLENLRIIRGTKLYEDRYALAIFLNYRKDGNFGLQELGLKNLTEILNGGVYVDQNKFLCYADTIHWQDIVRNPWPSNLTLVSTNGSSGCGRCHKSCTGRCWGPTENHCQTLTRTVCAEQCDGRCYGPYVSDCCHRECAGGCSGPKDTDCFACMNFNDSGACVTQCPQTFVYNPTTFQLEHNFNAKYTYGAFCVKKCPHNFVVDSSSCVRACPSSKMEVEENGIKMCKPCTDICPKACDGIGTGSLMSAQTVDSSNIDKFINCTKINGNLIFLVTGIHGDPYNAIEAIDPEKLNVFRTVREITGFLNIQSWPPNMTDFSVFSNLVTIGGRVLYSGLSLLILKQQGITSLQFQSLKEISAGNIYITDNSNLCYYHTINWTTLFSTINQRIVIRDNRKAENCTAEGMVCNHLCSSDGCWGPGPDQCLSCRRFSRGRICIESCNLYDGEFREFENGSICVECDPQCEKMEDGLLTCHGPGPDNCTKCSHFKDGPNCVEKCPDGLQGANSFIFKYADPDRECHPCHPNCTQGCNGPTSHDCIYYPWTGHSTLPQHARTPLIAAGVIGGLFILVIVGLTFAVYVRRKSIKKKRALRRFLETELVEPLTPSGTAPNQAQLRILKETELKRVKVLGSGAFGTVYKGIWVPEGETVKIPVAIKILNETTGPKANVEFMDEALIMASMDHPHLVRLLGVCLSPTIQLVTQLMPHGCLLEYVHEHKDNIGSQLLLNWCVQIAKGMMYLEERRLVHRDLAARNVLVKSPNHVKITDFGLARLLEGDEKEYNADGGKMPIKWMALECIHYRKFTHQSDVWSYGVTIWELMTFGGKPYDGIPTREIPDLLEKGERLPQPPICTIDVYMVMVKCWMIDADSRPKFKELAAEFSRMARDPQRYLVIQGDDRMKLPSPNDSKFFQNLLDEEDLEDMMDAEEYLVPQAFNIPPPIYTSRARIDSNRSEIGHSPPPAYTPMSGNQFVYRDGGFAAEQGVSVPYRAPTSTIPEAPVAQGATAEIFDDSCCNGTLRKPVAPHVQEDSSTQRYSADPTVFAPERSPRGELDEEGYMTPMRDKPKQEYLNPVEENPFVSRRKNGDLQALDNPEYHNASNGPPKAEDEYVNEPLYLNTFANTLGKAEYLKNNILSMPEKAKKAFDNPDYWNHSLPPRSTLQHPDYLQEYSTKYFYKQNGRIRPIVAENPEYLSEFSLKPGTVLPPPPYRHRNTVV

[9] = biological target: Receptor tyrosine-protein kinase erbB-4 (Homo sapiens) (UniProt Q15303); settings: at 1 µM
[10] = biological target: Tyrosine-protein kinase Fer (Homo sapiens) (UniProt P16591); settings: at 0.1 µM
Chain of Tyrosine-protein kinase Fer (Homo sapiens) (P16591 whole entry, looked up): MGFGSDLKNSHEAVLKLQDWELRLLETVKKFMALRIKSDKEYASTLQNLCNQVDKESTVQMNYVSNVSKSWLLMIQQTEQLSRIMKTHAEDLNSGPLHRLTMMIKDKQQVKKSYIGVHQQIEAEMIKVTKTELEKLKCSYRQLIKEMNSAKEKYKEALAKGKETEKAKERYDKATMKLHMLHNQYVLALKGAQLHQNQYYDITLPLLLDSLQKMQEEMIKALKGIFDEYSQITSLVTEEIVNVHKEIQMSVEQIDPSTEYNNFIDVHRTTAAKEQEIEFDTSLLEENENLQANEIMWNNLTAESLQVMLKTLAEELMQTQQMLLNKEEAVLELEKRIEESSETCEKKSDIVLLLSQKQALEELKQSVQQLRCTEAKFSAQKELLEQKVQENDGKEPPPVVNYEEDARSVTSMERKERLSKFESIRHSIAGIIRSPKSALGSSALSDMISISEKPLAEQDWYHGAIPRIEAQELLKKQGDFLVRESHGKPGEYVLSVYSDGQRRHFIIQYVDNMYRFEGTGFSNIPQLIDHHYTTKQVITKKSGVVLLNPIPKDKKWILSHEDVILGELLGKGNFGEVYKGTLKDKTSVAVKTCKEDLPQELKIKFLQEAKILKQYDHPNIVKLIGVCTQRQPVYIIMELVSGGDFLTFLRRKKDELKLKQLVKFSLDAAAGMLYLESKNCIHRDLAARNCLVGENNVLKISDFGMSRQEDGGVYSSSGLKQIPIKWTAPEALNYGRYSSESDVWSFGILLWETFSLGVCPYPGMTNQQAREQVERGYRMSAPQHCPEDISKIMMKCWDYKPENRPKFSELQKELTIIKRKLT

[11] = biological target: Tyrosine-protein kinase Fer (Homo sapiens) (UniProt P16591); settings: at 1 µM
[12] = biological target: Tyrosine-protein kinase Fes/Fps (Homo sapiens) (UniProt P07332); settings: at 0.1 µM
[13] = biological target: Tyrosine-protein kinase Fes/Fps (Homo sapiens) (UniProt P07332); settings: at 1 µM
[14] = biological target: Fibroblast growth factor receptor 1 (Homo sapiens) (UniProt P11362); settings: at 0.1 µM
Chain of Fibroblast growth factor receptor 1 (Homo sapiens) (P11362 22-822 limits assumed): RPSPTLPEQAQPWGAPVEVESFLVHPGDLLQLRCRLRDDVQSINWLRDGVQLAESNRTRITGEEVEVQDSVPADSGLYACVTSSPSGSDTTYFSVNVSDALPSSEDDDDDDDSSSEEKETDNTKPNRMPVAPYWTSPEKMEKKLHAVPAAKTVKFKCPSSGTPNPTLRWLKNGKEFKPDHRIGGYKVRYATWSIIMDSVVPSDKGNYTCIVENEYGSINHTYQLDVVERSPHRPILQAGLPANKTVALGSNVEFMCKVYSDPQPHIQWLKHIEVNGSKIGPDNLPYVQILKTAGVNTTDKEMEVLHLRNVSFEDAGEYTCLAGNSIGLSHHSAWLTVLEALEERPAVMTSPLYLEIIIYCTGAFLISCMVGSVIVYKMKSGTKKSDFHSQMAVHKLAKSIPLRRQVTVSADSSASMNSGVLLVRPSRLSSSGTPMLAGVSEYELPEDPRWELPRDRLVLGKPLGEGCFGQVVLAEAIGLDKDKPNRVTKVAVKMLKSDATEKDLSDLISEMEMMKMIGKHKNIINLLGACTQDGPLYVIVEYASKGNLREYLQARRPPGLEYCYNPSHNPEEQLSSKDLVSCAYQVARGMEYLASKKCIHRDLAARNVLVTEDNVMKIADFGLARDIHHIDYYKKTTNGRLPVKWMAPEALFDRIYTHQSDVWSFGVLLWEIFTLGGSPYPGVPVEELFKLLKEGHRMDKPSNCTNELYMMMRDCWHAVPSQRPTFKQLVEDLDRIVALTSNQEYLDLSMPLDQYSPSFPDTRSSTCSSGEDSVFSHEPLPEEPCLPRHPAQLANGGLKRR

[15] = biological target: Fibroblast growth factor receptor 1 (Homo sapiens) (UniProt P11362); settings: at 1 µM
[16] = biological target: Fibroblast growth factor receptor 2 (Homo sapiens) (UniProt P21802); settings: at 0.1 µM
[17] = biological target: Fibroblast growth factor receptor 2 (Homo sapiens) (UniProt P21802); settings: at 1 µM
[18] = biological target: Fibroblast growth factor receptor 3 (Homo sapiens) (UniProt P22607); settings: at 0.1 µM
Chain of Fibroblast growth factor receptor 3 (Homo sapiens) (P22607 23-806 limits assumed): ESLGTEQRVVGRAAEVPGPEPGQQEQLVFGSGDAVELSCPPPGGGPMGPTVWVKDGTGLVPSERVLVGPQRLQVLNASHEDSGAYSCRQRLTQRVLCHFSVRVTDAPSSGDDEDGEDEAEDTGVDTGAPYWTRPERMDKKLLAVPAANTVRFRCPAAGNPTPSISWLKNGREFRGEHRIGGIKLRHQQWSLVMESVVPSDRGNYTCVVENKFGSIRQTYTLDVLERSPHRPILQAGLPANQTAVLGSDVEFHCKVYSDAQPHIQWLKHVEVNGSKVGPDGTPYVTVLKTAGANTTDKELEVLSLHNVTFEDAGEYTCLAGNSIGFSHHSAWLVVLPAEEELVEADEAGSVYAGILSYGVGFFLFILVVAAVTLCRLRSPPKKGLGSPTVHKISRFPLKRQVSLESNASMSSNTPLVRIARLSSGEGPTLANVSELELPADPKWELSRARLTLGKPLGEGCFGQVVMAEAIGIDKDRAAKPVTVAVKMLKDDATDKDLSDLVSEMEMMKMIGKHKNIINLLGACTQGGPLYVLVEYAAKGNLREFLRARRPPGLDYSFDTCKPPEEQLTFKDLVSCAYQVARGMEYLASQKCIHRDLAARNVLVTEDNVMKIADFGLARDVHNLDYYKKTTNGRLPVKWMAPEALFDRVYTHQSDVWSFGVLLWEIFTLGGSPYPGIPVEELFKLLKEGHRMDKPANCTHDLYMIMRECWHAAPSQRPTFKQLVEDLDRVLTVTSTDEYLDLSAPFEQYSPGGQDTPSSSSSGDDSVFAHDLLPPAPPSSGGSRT

[19] = biological target: Fibroblast growth factor receptor 3 (Homo sapiens) (UniProt P22607); settings: at 1 µM
[20] = biological target: Fibroblast growth factor receptor 4 (Homo sapiens) (UniProt P22455); settings: at 0.1 µM;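 note: values are mean percent inhibition of FGFR4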
Chain of Fibroblast growth factor receptor 4 (Homo sapiens) (P22455 22-802 limits assumed): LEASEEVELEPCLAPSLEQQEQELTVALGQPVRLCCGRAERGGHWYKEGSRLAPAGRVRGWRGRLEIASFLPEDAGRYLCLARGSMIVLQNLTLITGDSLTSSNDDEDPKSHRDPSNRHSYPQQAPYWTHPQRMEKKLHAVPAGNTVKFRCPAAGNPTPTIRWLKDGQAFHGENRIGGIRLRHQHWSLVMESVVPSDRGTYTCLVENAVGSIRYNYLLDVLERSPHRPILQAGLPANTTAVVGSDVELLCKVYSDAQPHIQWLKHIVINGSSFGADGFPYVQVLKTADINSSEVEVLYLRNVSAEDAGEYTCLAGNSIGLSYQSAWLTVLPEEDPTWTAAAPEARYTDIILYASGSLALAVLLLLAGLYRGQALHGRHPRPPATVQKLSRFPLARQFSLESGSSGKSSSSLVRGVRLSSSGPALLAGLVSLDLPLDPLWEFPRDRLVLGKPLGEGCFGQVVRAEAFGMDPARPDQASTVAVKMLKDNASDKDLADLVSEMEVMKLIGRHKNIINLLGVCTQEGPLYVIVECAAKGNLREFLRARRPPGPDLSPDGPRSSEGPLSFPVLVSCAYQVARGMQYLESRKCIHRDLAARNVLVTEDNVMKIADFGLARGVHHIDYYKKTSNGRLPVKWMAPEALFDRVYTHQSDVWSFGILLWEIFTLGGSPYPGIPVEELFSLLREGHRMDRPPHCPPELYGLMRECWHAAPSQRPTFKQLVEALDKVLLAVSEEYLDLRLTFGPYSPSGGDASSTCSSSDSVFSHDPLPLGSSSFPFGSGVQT

CCCN(CCS(C)(=O)=O)Cc1ccc(-c2ccc3ncnc(Nc4ccc(OCc5cccc(F)c5)c(Cl)c4)c3c2)o1
inhibition [1]: 5.21% | inhibition [2]: 4.42% | inhibition [3]: 2.17% | inhibition [4]: 3.87% | inhibition [5]: 1.36% | inhibition [6]: 19.1% | inhibition [7]: 82.1% | inhibition [8]: 76.3% | inhibition [9]: 79.2% | inhibition [10]: 2.14% | inhibition [11]: 5.25% | inhibition [12]: 1.38% | inhibition [13]: 1.43% | inhibition [14]: 3.02% | inhibition [15]: 2.95% | inhibition [16]: -0.3% | inhibition [17]: 2.2% | inhibition [18]: 3.56% | inhibition [19]: 2.41% | inhibition [20]: 1.61%

CCn1c(-c2nonc2N)nc2ccccc21
inhibition [1]: 10.1% | inhibition [2]: 5.49% | inhibition [3]: 2.17% | inhibition [4]: 1.03% | inhibition [5]: 1.88% | inhibition [6]: 0.88% | inhibition [7]: -2.17% | inhibition [8]: 12.3% | inhibition [9]: 12.3% | inhibition [10]: 5.9% | inhibition [11]: 8.61% | inhibition [12]: 3.26% | inhibition [13]: 2.57% | inhibition [14]: 2.08% | inhibition [15]: 2.29% | inhibition [16]: 0.75% | inhibition [17]: 4.22% | inhibition [18]: 2.45% | inhibition [19]: 2.35% | inhibition [20]: 0.05%

COc1cccc(-n2ncc3c(N/N=C/c4ccc(F)cc4)ncnc32)c1
inhibition [1]: 11.3% | inhibition [2]: 4.19% | inhibition [3]: 3.79% | inhibition [4]: 1.79% | inhibition [5]: 3.45% | inhibition [6]: 2.86% | inhibition [7]: 4.41% | inhibition [8]: 10.8% | inhibition [9]: 11.2% | inhibition [10]: 2.73% | inhibition [11]: 4.95% | inhibition [12]: 2.58% | inhibition [13]: 3.42% | inhibition [14]: 2.86% | inhibition [15]: -0.23% | inhibition [16]: 6.26% | inhibition [17]: 8.02% | inhibition [18]: 6.59% | inhibition [19]: 6.78% | inhibition [20]: -0.12%

Fc1cccc(COc2ccc(Nc3ncnc4sc(-c5ccco5)cc34)cc2Cl)c1
inhibition [1]: 8.15% | inhibition [2]: 5.55% | inhibition [3]: 4.99% | inhibition [4]: 4% | inhibition [5]: 2.19% | inhibition [6]: -0.58% | inhibition [7]: 14.7% | inhibition [8]: 28.4% | inhibition [9]: 75.8% | inhibition [10]: 1.71% | inhibition [11]: 3.22% | inhibition [12]: 3.4% | inhibition [13]: 2.89% | inhibition [14]: 1.73% | inhibition [15]: 5.35% | inhibition [16]: 4.08% | inhibition [17]: 8.41% | inhibition [18]: 5.53% | inhibition [19]: 5.9% | inhibition [20]: 0.31%

CCN(CC)S(=O)(=O)c1ccc(OC)c(Nc2ncc(-c3ccccc3)o2)c1
inhibition [1]: 15.1% | inhibition [2]: 3.77% | inhibition [3]: 0.54% | inhibition [4]: 0.17% | inhibition [5]: 7.93% | inhibition [6]: 0.91% | inhibition [7]: 2.81% | inhibition [8]: 7.08% | inhibition [9]: 6.51% | inhibition [10]: 0.84% | inhibition [11]: 4.52% | inhibition [12]: 0.12% | inhibition [13]: -0.42% | inhibition [14]: 0.18% | inhibition [15]: 23.7% | inhibition [16]: 15% | inhibition [17]: 54.6% | inhibition [18]: 18.4% | inhibition [19]: 59.5% | inhibition [20]: 2.44%

CC(=O)Nc1cccc(C#Cc2cncnc2Nc2ccc(OCc3cccc(F)c3)c(Cl)c2)c1
inhibition [1]: 10.7% | inhibition [2]: 4.08% | inhibition [3]: 0.84% | inhibition [4]: 1.66% | inhibition [5]: 2.84% | inhibition [6]: 0.38% | inhibition [7]: 10.5% | inhibition [8]: 20.5% | inhibition [9]: 57.1% | inhibition [10]: 1.31% | inhibition [11]: 1.14% | inhibition [12]: 3.02% | inhibition [13]: 3.58% | inhibition [14]: 5.54% | inhibition [15]: 8.04% | inhibition [16]: 2.27% | inhibition [17]: 5.67% | inhibition [18]: 4.66% | inhibition [19]: 5.53% | inhibition [20]: 0.9%
